From PubChem
A selection: hits, their analogues and other compounds. The true share with any hit is near 3.5%.
GPR151 ag: activators of human GPR151, primary screen, cell-based, PathHunter beta-arrestin, luminescence | PathHunter beta-arrestin GPR151 cells | activation, % at 11.2 µM | hit rate 1% among 650,000; in the data active = activation above about 4.9%
TEAD-YAP block: TEAD-YAP interaction inhibition, primary screen, TEAD-YAP interaction inhibitor project, luminescence, HEK-TIYL cells. TEAD-Gal4/YAP UAS-luciferase luminescence. inhibition, % at 9.12 µM. hit rate 1.4% among 640,000. AID 1259422, 2018; in the data active = inhibition above about 32%
MITF primary: MITF inhibitors, primary screen, biochemical, AlphaScreen, human | AlphaScreen MITF homodimerization, bead proximity signal | inhibition, % at 2.6 µM | hit rate 0.91% among 650,000; in the data active = inhibition above about 50%
FBW7 activator: FBW7 E3 ligase activators, primary screen, biochemical, AlphaScreen, human | AID 1259310, 2017 | AlphaScreen FBW7–phospho-cyclin E peptide binding, activator screen | normalized activity (activation), % at 26.1 µM | hit rate 0.13% among 650,000; in the data active = normalized activity above about 1.9%;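 also: purified mutant Fbw7 with reduced substrate affinity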
Target sequence (Q969H0 whole entry, looked up): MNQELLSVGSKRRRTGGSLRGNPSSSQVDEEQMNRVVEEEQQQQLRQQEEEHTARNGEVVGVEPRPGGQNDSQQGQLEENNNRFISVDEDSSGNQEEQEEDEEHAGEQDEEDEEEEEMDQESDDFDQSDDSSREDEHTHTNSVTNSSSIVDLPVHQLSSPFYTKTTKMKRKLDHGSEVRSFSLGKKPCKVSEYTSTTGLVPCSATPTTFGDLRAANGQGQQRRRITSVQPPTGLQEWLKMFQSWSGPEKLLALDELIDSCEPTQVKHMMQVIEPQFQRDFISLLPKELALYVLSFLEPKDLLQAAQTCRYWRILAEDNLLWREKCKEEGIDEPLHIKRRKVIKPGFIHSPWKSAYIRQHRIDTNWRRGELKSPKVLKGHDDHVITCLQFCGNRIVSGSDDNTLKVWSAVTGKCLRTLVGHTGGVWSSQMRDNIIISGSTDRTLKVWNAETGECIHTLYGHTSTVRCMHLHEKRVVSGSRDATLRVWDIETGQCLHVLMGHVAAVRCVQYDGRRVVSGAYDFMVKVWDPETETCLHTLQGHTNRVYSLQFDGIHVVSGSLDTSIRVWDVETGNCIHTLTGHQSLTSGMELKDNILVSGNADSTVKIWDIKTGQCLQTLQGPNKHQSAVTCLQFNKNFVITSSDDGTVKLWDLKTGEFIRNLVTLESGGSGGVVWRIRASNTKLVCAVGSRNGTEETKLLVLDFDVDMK
MITF inh conf: MITF inhibitors, retest of hits, confirmation, biochemical, AlphaScreen, triplicate; shares compounds with MITF primary; AlphaScreen MITF homodimerization, biotin/His-MITF beads; inhibition, % at 2.6 µM; hit rate 16% among 4,700;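 active = inhibition above a cutoff derived from the DMSO control wells, cut at about 28% in these data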;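 also: inhibitors lower the bead chemiluminescence by keeping MITF from dimerizing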
AS interf DR: AlphaScreen optical interference compounds, dose response, counter-screen, biochemical, HTS. shares compounds with MITF primary. AlphaScreen optical interference counterscreen, cell-free. IC50, µM. hit rate 6% among 480. AID 1259373, 2018; call rule not given here
AS interf ctr: AlphaScreen optical interference compounds, counter-screen for MITF inhibitor project, biochemical, triplicate. hit rate 7.6% among 4,700. LysRS AlphaScreen counterscreen, signal interference. inhibition, % at 2.6 µM. shares compounds with MITF primary;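 active = inhibition above a cutoff derived from the DMSO control wells, cut at about 30% in these data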
Hits are given with their value; 0 = inactive; - = not tested or not shown; ! = not confirmed by another sample.

SMILES	GPR151 ag	TEAD-YAP block	MITF primary	FBW7 activator	MITF inh conf	AS interf ctr	others
CCN1CCN(CC(=O)N/N=C/c2ccc(N(C)C)cc2)CC1	0	0	52	0	0	0
CC1Cc2ccccc2N1C(=O)COC(=O)Cn1cnc2ccccc21 (centres undefined)	0	0	0	0	-	-
CCOc1ccc(CN2CCN(C3CCC(C)CC3)CC2)cc1 (centres undefined)	0	0	71.0	0	0	0
Cc1cc(C)n(CCCNCC(O)COCc2cccs2)n1 (centres undefined)	0	0	79	0	0	0
COc1ccc(O)c(C=Nc2ccc(Cl)cc2)c1	0	0	51	0	0	0
CCN1CCN(CCOc2ccc3ccccc3c2Br)CC1	0	0	60	0	0	0
COc1cccc(CN2CCC(=O)N(Cc3ccccn3)CC2)c1	0	0	0	0	-	-
Nc1nc(NCCOc2ccccc2)cc(Nc2ccc3ncccc3c2)n1	0	0	0	0	-	-
COc1ccc(OC)c(NC(=O)c2cc3ccc(O)cc3oc2=Nc2ccc(C(=O)O)cc2)c1	0	0	55	0	79	0	AS interf DR=0
COC(=O)c1ccc2c(=O)n(CCc3ccc(OC)c(OC)c3)c(SCC(=O)Nc3ccc(C)cc3)nc2c1	0	0	0	0	-	-
N#Cc1ccccc1S(=O)(=O)N1CCN(CC(O)c2ccccc2)CC1 (centres undefined)	0	0	58	0	0	0
CCc1n[nH]c(=S)n1N=C1CCC(C)CC1 (centres undefined)	0	0	59.4	0	0	0
CCCCC(=O)Nc1cc(C)c(Cl)cc1OC	0	0	0	0	-	-
O=c1cc(/C=C/c2ccc(O)cc2)nc2nn[nH]n12	0	0	57.0	0	38.9	0	AS interf DR=0
COc1ccccc1CNC(=O)Cn1cc2c(n1)CCCCC2	0	0	0	0	-	-
Cc1cccc(CC(=O)Nc2cnn(-c3cccc(C(=O)N4CCCO4)c3)c2)c1	0	0	0	0	-	-
COc1ccc(C(=O)N2CCN(Cc3ccc(C(F)(F)F)cc3)CC2)cc1OC	0	48.6	51.1	0	0	0
O=S(=O)(NC1CCCCCCC1)c1ccccc1	0	0	0	0	-	-
COc1ccccc1N1CCN(C(=S)NCCN(C)C)CC1	0	0	77	0	0	0
O=C(NC(Nc1ccc(Cl)cc1)C(=O)c1ccccc1)c1cccs1 (centres undefined)	0	0	0	0	-	-
CCOc1ccc(C2=NC(c3cc(Br)ccc3F)NC(c3cc(Br)ccc3O)C2)cc1 (centres undefined)	0	0	0	0	-	-
Cc1cccn2c(=O)c3c(nc12)CCN(C(=O)Nc1cccc(C(F)(F)F)c1)C3	0	0	51	0	0	0
Cc1nn(C(=O)c2nn(C)cc2I)c(C)c1Cl	0	0	54	0	0	0
CC(=O)Nc1ccc(S(=O)(=O)N2CCN(Cc3ccccc3C(F)(F)F)CC2)cc1	0	0	70	0	0	0
CCOC(=O)c1ccc(NC(=O)NNC(=O)Cc2c(Cl)cccc2Cl)cc1	0	0	0	0	-	-
SMILES	GPR151 ag	TEAD-YAP block	MITF primary	FBW7 activator	MITF inh conf	AS interf ctr	others
CCOc1ccc(C(=O)CCNCCC(=O)O)cc1	0	0	0	0	-	-
CCCCCC(=O)Nc1ccc(S(=O)(=O)Nc2cc(OC)ncn2)cc1	0	0	0	0	-	-
CCN1CCN(CCOc2c(OC)cccc2OC)CC1	0	0	82.0	0	0	0
COC(=O)c1c(NC(=O)/C=C/c2ccc(C)o2)sc(C(=O)N(C)C)c1C	0	0	0	0	-	-
COc1ccc(S(=O)(=O)NCc2ccc(C(=O)NCc3ccc4c(c3)OCO4)cc2)cc1	0	0	0	0	-	-
O=C1C2C(c3ccccc3Cl)OC3(C(=O)c4ccccc4C3=O)C2C(=O)N1c1ccc([N+](=O)[O-])cc1 (centres undefined)	0	0	0	0	-	-
Cc1ccc2cnn(CC(=O)NC(C)C)c2c1	0	0	0	0	-	-
CCN1CCN(CC(=O)N/N=C/c2cc(Br)cs2)CC1	0	0	68	0	0	0
